Inconclusive results are not listed. Entries that show only a call come without a potency. Activity calls are given as the source filed them. Calls come from the whole dose curve.
Columns and labels:
[1] = Primary qHTS for Huh7 cytotoxicity: counterscreen for inhibitors of MERS-S pseudotyped particle cell entry (AID 1479147); conditions: outcome: dose series up to 57.1 µM unless noted
[2] = Primary qHTS for Vero E6 cytotoxicity: counterscreen for inhibitors of SARS-S pseudo-typed particle cell entry (AID 1479150); conditions: outcome: dose series up to 57.1 µM unless noted
[3] = Confirmatory qHTS to identify inhibitors of SARS-CoV-2 cell entry (AID 1645844); note: potency is the fitted concentration of half-maximal effect; nearly all actives have a fitted effect of over 45% in size
How it was run: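 Luminescence from a luciferase reporter, read 48 hr after pseudotyped-particle addition, gives entry signal, normalised to spike-bearing PP wells and bald PP lacking fusion protein wells. Cells are Expi293F stably expressing human ACE2, compound-pretreated 1 hr.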

[4] = Cytotoxicity counterscreen for inhibitors of SARS-CoV-2 cell entry (AID 1645845); conditions: outcome: dose series up to 57.1 µM unless noted; note: nearly all actives have a fitted effect of over 50% in size; note: potency is the fitted concentration of half-maximal effect
How it was run: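 48 h compound treatment (after 1 h preincubation), HEK293-ACE2 cells, 37 C/5% CO2; ATP luminescence endpoint; normalized to cell wells and media blanks.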

[5] = Primary qHTS to identify inhibitors of SARS-CoV-2 cell entry (AID 1645846); conditions: SARS-CoV-2 pseudovirus cell entry assay, luminescence; activity change, negative = inhibition: at 57.1 µM (top of the series) unless noted; note: nearly all actives have a fitted effect of over 45% in size; note: potency is the fitted concentration of half-maximal effect
How it was run: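 Luminescence readout (Bright-Glo luciferase) 48 h after pseudoparticle addition. HEK293-ACE2 cells, 1500/well; compound pre-incubation 1 h; Normalized to spike PP and bald PP.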

[6] = VSVG counterscreen qHTS to identify inhibitors of SARS-CoV-2 cell entry (AID 1645847); note: nearly all actives have a fitted effect of over 65% in size; note: potency is the fitted concentration of half-maximal effect
How it was run: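 HEK293-ACE2 cells (Expi293F stably expressing human ACE2) were pretreated with compound for 1 h at 37 °C, then infected with MLV-based VSV-G pseudotyped particles for 48 h. Luciferase luminescence was normalized to VSV-G PP and bald PP wells.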

[7] = Confirmatory qHTS for VERO E6 Cytotoxicity Assay: Counterscreen for SARS-CoV-2 CPE Assay (AID 1508605); note: nearly all actives have a fitted effect of over 60% in size; note: potency is the fitted concentration of half-maximal effect

Cc1cncc(CN2CCC(=C3c4ccc(Cl)cc4CCc4cccnc43)CC2)c1
Potency [1]: inactive
Potency [2]: inactive
Potency [3]: 0.607 µM (active)
Potency [4]: inactive
Potency [5]: 12.6 µM (active)
Potency [6]: 27.1 µM (active)

CC[C@@H](C)[C@H]1O[C@]2(CC[C@@H]1C)C[C@@H]1C[C@@H](C/C=C(\C)[C@@H](O[C@H]3C[C@H](OC)[C@@H](O[C@H]4C[C@H](OC)[C@@H](O)[C@H](C)O4)[C@H](C)O3)[C@@H](C)/C=C/C=C3\CO[C@@H]4[C@H](O)C(C)=C[C@@H](C(=O)O1)[C@]34O)O2
Potency [1]: inactive
Potency [2]: inactive
Potency [4]: inactive

CCN1CCC(=C2c3ccccc3CCc3ccccc32)C1C (centres undefined)
Potency [1]: inactive
Potency [2]: inactive
Potency [4]: inactive

O=C1[C@@H]2[C@H]3CC[C@H](C3)[C@@H]2C(=O)N1C[C@@H]1CCCC[C@H]1CN1CCN(c2nsc3ccccc23)CC1
Potency [1]: inactive
Potency [2]: inactive
Potency [4]: inactive
Potency [5]: 31.6 µM (active)

CO[C@H]1/C=C\O[C@@]2(C)Oc3c(C)c(O)c4c(O)c(c5c(c4c3C2=O)=NC2(CCN(CC(C)C)CC2)N=5)NC(=O)/C(C)=C\C=C/[C@H](C)[C@H](O)[C@@H](C)[C@@H](O)[C@@H](C)[C@H](OC(C)=O)[C@@H]1C
Potency [1]: inactive
Potency [2]: inactive
Potency [4]: inactive
activity change, negative = inhibition [5]: -26.3%

CC(CN(C)C)CN1c2ccccc2Sc2ccc(C(F)(F)F)cc21 (centres undefined)
Potency [1]: inactive
Potency [2]: inactive
Potency [7]: inactive
Potency [4]: inactive
Potency [5]: 12.6 µM (active)

CC[C@@H](C(=O)[C@@H](C)[C@@H](O)[C@H](C)CCc1ccc(C)c(O)c1C(=O)O)[C@H]1O[C@](CC)([C@H]2CC[C@](O)(CC)[C@H](C)O2)C[C@@H]1C
Potency [1]: inactive
Potency [2]: inactive
Potency [4]: 8.91 µM (active)

COc1cc2[nH]c(C)c(CCN3CCN(c4ccccc4)CC3)c2cc1OC
Potency [1]: inactive
Potency [2]: inactive
Potency [4]: inactive
activity change, negative = inhibition [5]: -39.8%

CCCCCCCCCC(=O)OCCN1CCN(CCCN2c3ccccc3Sc3ccc(C(F)(F)F)cc32)CC1
Potency [1]: inactive
Potency [2]: inactive
Potency [4]: inactive

CCCCCCC(COC(=O)c1cccnc1)(COC(=O)c1cccnc1)COC(=O)c1cccnc1
Potency [1]: inactive
Potency [2]: inactive
Potency [4]: inactive
activity change, negative = inhibition [5]: -17.5%

COc1c(-c2ccc3cc(NS(C)(=O)=O)ccc3c2)cc(-n2ccc(=O)[nH]c2=O)cc1C(C)(C)C
Potency [1]: inactive
Potency [2]: inactive
Potency [4]: inactive

COC(=O)C1=C(C#N)NC(C)=C(C(=O)OC(C)C)C1c1cccc([N+](=O)[O-])c1 (centres undefined)
Potency [1]: inactive
Potency [2]: inactive
Potency [4]: inactive

[2H]C([2H])([2H])C(O)([C@@H](C)/C=C/[C@@H](C)[C@H]1CC[C@H]2/C(=C/C=C3C[C@@H](O)C[C@H](O)C3)CCC[C@]12C)C([2H])([2H])[2H]
Potency [1]: inactive
Potency [2]: inactive
Potency [3]: 6.81 µM (active)
Potency [4]: inactive
activity change, negative = inhibition [5]: -60.1%
Potency [6]: 3.83 µM (active)

N#Cc1ccc2[nH]cc(CCCCN3CCN(c4ccc5oc(C(N)=O)cc5c4)CC3)c2c1
Potency [1]: inactive
Potency [2]: inactive
Potency [7]: inactive
Potency [4]: inactive

CC(C)C[C@H]1C(=O)N2CCC[C@H]2[C@]2(O)O[C@](NC(=O)[C@@H]3C=C4c5cccc6[nH]c(Br)c(c56)CC4N(C)C3)(C(C)C)C(=O)N12 (some centres undefined)
Potency [1]: inactive
Potency [2]: inactive
Potency [4]: inactive
Potency [5]: 22.4 µM (active)

COc1cc2c(cc1OC)[C@H]1C[C@@H](OC(=O)[C@@H](N)C(C)C)[C@H](CC(C)C)CN1CC2
Potency [1]: inactive
Potency [2]: inactive
Potency [4]: inactive

COC(=O)N[C@H](C(=O)N1CCC[C@H]1c1ncc(-c2ccc(-c3ccc(-c4cnc([C@@H]5CCCN5C(=O)[C@@H](NC(=O)OC)C(C)C)[nH]4)cc3)cc2)[nH]1)C(C)C
Potency [1]: inactive
Potency [2]: inactive
Potency [4]: 39.8 µM (active)
Potency [6]: 1.71 µM (active)

CCCCCCCCCC(=O)NO
Potency [1]: inactive
Potency [2]: inactive
Potency [4]: inactive

Cc1ccc(C2(O)CCN(CCCC(=O)c3ccc(F)cc3)CC2)cc1
Potency [1]: inactive
Potency [2]: inactive
Potency [4]: inactive

CCC1OC(=O)[C@H](C)C(=O)[C@H](C)[C@@H](OC2O[C@H](C)C[C@H](N(C)C)[C@H]2O)[C@](C)(OC)C[C@@H](C)C(=O)[C@@H](C)[C@@H]2N(CCCCn3cnc(-c4cccnc4)c3)C(=O)O[C@]12C (some centres undefined)
Potency [1]: inactive
Potency [2]: inactive
Potency [4]: inactive

O=C(O)c1ccc2nc(-c3cc(Cl)cc(Cl)c3)oc2c1
Potency [1]: inactive
Potency [2]: inactive
Potency [4]: inactive
Potency [5]: inactive

COc1cc(N2CCC(N3CCN(C)CC3)CC2)ccc1Nc1ncc(Cl)c(Nc2ccccc2P(C)(C)=O)n1
Potency [2]: inactive
Potency [3]: 4.82 µM (active)
Potency [5]: 8.91 µM (active)
Potency [6]: inactive

CCN(CC)CCN(Cc1ccc(-c2ccc(C(F)(F)F)cc2)cc1)C(=O)Cn1c(SCc2ccc(F)cc2)nc(=O)c2c1CCC2
Potency [7]: 10 µM (active)

From PubChem BioAssay (NCATS)
